Targets with a hit are over-represented here; the source holds about 8,800 in all. About 0.5% of all pairs of compound and target were hits.
How the values were obtained:
Assay in all cases: log2 fold change, soluble protein after heating vs DMSO (PISA); higher = thermal stabilisation; K562 lysate, 10 uM; active = over 0.2 and 3.5 SD of the protein, either way, in both replicates (recomputed)
alvocidib = compound: CN1CC[C@H](c2c(O)cc(O)c3c(=O)cc(-c4ccccc4Cl)oc23)[C@H](O)C1 [alvocidib]
Outline: (§1)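 Soluble protein was defined as the supernatant remaining after 21,000xg for 90 min, following pooling of heated aliquots and adjustment to 0.5% NP-40 at 4°C. Before that, crude K562 extract at 1 mg/mL protein in PBS pH 7.4 with 1 mM MgCl2 was treated with 10 μM compound for 30 min and heated for 3 min across 48°C-58°C. Quantification used TMTpro 16plex LC-MS/MS with channel sums equalised, and values are log-two fold changes in thermal stability relative to solvent controls from duplicates.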

Tubastatin A = compound: CN1CCc2c(c3ccccc3n2Cc2ccc(C(=O)NO)cc2)C1 [Tubastatin A]
Outline: as §1

[1] = compound: CNC(=O)C1=CC=CC=C1NC2=NC(=NC=C2Cl)NC3=C(C=C(C=C3)N4CCOCC4)OC
Outline: as §1

defactinib = compound: CNC(=O)c1ccc(Nc2ncc(C(F)(F)F)c(NCc3nccnc3N(C)S(C)(=O)=O)n2)cc1 [defactinib]
Outline: as §1

[2] = compound: CNc1nc(-c2ccc3c(N)n[nH]c3c2)cc(N2C[C@@H](C(=O)NC3CCCCC3)CC[C@H]2C)n1
Outline: as §1

encorafenib = compound: COC(=O)N[C@@H](C)CNc1nccc(-c2cn(C(C)C)nc2-c2cc(Cl)cc(NS(C)(=O)=O)c2F)n1 [encorafenib]
Outline: as §1

[3] = compound: COC(=O)[C@H](CCSC)NC(=O)C1=C(C=C(C=C1)NC[C@H](CS)N)C2=CC=CC=C2
Outline: as §1

alisertib = compound: COc1cc(Nc2ncc3c(n2)-c2ccc(Cl)cc2C(c2c(F)cccc2OC)=NC3)ccc1C(=O)O [alisertib]
Outline: as §1

[4] = compound: COc1cc2nc(-c3cc(F)ccc3O)nc(N[C@@H]3CNC[C@H]3C(C)(C)O)c2cc1OC
Outline: as §1

gefitinib = compound: COc1cc2ncnc(Nc3ccc(F)c(Cl)c3)c2cc1OCCCN1CCOCC1 [gefitinib]
Outline: as §1

lapatinib = compound: CS(=O)(=O)CCNCc1ccc(-c2ccc3ncnc(Nc4ccc(OCc5cccc(F)c5)c(Cl)c4)c3c2)o1 [lapatinib]
Outline: as §1

pictilisib = compound: CS(=O)(=O)N1CCN(Cc2cc3nc(-c4cccc5[nH]ncc45)nc(N4CCOCC4)c3s2)CC1 [pictilisib]
Outline: as §1

crizotinib = compound: C[C@@H](Oc1cc(-c2cnn(C3CCNCC3)c2)cnc1N)c1c(Cl)ccc(F)c1Cl [crizotinib]
Outline: as §1

[5] = compound: C[C@H](C1=CC=C(C=C1)C(=O)NC2=C3C=CNC3=NC=C2)N
Outline: as §1

duvelisib = compound: C[C@H](Nc1ncnc2nc[nH]c12)c1cc2cccc(Cl)c2c(=O)n1-c1ccccc1 [duvelisib]
Outline: as §1

gandotinib = compound: Cc1cc(Nc2cc(CN3CCOCC3)c3nc(C)c(Cc4ccc(Cl)cc4F)n3n2)n[nH]1 [gandotinib]
Outline: as §1

tozasertib = compound: Cc1cc(Nc2cc(N3CCN(C)CC3)nc(Sc3ccc(NC(=O)C4CC4)cc3)n2)n[nH]1 [tozasertib]
Outline: as §1

doramapimod = compound: Cc1ccc(-n2nc(C(C)(C)C)cc2NC(=O)Nc2ccc(OCCN3CCOCC3)c3ccccc23)cc1 [doramapimod]
Outline: as §1

bafetinib = compound: Cc1ccc(NC(=O)c2ccc(CN3CC[C@H](N(C)C)C3)c(C(F)(F)F)c2)cc1Nc1nccc(-c2cncnc2)n1 [bafetinib]
Outline: as §1

[6] = compound: Cc1cccc(CC(=O)N2CCc3c2ccc(-c2cn(C)c4ncnc(N)c24)c3F)n1
Outline: as §1

Measured: log2 fold change

CDK5RAP3 isoform 4 (UniProt Q96JB5)
inactive: alvocidib -0.118 | Tubastatin A 0.038 | [1] -0.007 | defactinib -0.021 | [2] 0.021 | encorafenib 0.007 | [3] 0.094 | alisertib 0.006 | [4] 0.026 | gefitinib -0.024 | lapatinib -0.013 | pictilisib -0.028 | crizotinib -0.054 | duvelisib -0.002 | gandotinib 0.173 | tozasertib 0.019 | doramapimod 0.017 | bafetinib -0.02 | [6] 0.211
active: [5] -0.231

ATP6V1B1 (UniProt P15313)
Chain of UniProt P15313 (P15313 whole entry, looked up): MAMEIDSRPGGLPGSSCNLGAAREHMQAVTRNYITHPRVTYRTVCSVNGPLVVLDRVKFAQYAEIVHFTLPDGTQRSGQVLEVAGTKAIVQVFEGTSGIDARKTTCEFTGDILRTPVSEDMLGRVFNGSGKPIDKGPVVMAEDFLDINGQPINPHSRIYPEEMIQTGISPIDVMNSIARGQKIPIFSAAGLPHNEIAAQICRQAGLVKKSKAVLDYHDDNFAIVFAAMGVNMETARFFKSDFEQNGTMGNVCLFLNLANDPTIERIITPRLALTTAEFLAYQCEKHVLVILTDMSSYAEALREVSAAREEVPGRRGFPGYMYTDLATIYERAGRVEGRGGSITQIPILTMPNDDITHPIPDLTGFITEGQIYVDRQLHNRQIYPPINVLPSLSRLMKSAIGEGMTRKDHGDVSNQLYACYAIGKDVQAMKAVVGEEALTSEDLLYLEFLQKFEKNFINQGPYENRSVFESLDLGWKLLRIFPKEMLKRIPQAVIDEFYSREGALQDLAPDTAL
inactive: alvocidib -0.118 | Tubastatin A 0.095 | [1] 0.018 | defactinib -0.005 | [2] 0.031 | encorafenib -0.032 | [3] 0.017 | alisertib 0.023 | [4] 0.009 | gefitinib -0.033 | lapatinib -0.028 | pictilisib -0.028 | crizotinib -0.035 | [5] -0.232 | duvelisib -0.001 | gandotinib 0.099 | tozasertib 0 | doramapimod 0.042 | bafetinib -0.044 | [6] 0.129

CCDC22 (UniProt O60826)
inactive: alvocidib 0.024 | Tubastatin A -0.063 | [1] 0.012 | defactinib -0.03 | [2] 0.009 | encorafenib 0.031 | [3] -0.029 | alisertib 0.002 | [4] -0.009 | gefitinib 0.027 | lapatinib -0.002 | pictilisib -0.017 | crizotinib -0.036 | [5] -0.014 | duvelisib -0.016 | gandotinib -0.056 | tozasertib 0.03 | doramapimod 0.023 | bafetinib -0.035 | [6] -0.005

CASC4 (UniProt Q6P4E1)
inactive: alvocidib -0.03 | Tubastatin A 0.054 | [1] 0.011 | defactinib -0.064 | [2] -0.044 | encorafenib 0.128 | [3] -0.012 | alisertib 0.035 | [4] -0.004 | gefitinib 0.086 | lapatinib -0.038 | pictilisib 0.069 | crizotinib 0.019 | [5] -0.088 | duvelisib 0.051 | gandotinib 0.016 | tozasertib 0.067 | doramapimod 0.057 | bafetinib -0.045 | [6] 0.02

CALB2 (UniProt P22676)
Chain of UniProt P22676 (P22676 whole entry, looked up): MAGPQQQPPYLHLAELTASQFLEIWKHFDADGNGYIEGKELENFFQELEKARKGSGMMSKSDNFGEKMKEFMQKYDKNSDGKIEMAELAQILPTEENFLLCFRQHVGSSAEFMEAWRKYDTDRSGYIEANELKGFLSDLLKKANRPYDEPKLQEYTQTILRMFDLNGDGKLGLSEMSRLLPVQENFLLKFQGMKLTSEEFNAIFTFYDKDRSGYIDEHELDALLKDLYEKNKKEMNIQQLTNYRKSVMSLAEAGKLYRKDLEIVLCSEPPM
inactive: alvocidib -0.028 | Tubastatin A -0.022 | [1] -0.028 | defactinib -0.062 | [2] 0.034 | encorafenib -0.014 | [3] -0.003 | alisertib -0.008 | [4] -0.01 | gefitinib 0.112 | lapatinib 0.009 | pictilisib -0.07 | crizotinib 0.01 | [5] -0.041 | duvelisib 0.031 | gandotinib 0.092 | tozasertib 0.056 | doramapimod 0.003 | bafetinib 0.082 | [6] -0.007

CARD9 (UniProt Q9H257)
inactive: alvocidib -0.011 | Tubastatin A -0.099 | [1] 0.043 | defactinib 0.05 | [2] 0.038 | encorafenib -0.06 | [3] 0.068 | alisertib -0.004 | [4] 0.009 | gefitinib -0.021 | lapatinib -0.048 | pictilisib -0.035 | crizotinib -0.053 | [5] -0.016 | duvelisib -0.009 | gandotinib -0.032 | tozasertib 0.022 | doramapimod 0.032 | bafetinib -0.145 | [6] 0.03

ATAD1 (UniProt Q8NBU5)
active: gandotinib 0.386
inactive: alvocidib -0.047 | Tubastatin A -0.016 | [1] 0.045 | defactinib -0.054 | [2] 0.006 | encorafenib -0.049 | [3] -0.042 | alisertib -0.119 | [4] 0.039 | gefitinib 0.22 | lapatinib -0.158 | pictilisib 0.012 | crizotinib -0.022 | [5] -0.081 | duvelisib -0.051 | tozasertib 0.017 | doramapimod 0.015 | bafetinib -0.008 | [6] 0.012

BRD2 isoform 2 (UniProt P25440)
inactive: alvocidib 0.06 | Tubastatin A 0.002 | [1] 0.059 | defactinib -0.187 | [2] 0.068 | encorafenib 0.084 | [3] -0.118 | alisertib 0 | [4] 0.019 | gefitinib -0.009 | lapatinib 0.014 | pictilisib 0.012 | crizotinib 0.024 | [5] 0.128 | duvelisib -0.007 | gandotinib -0.133 | tozasertib 0 | doramapimod -0.084 | bafetinib -0.131 | [6] -0.186

CBX1 (UniProt P83916)
Chain of UniProt P83916 (P83916 whole entry, looked up): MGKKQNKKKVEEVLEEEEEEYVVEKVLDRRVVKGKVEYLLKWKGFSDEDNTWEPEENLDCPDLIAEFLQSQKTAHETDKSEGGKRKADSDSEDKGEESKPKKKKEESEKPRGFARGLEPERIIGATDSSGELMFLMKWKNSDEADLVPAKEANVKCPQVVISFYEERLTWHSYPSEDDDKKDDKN
active: [5] 0.279
inactive: alvocidib 0.078 | Tubastatin A 0.011 | [1] 0.011 | defactinib -0.001 | [2] 0.025 | encorafenib 0.01 | [3] -0.055 | alisertib 0.012 | [4] -0.025 | gefitinib 0.059 | lapatinib 0.052 | pictilisib -0.006 | crizotinib 0.023 | duvelisib 0.03 | gandotinib -0.143 | tozasertib -0.05 | doramapimod -0.034 | bafetinib 0.025 | [6] -0.138

CAD (UniProt P27708)
inactive: alvocidib 0 | Tubastatin A -0.063 | [1] 0.01 | defactinib -0.022 | [2] -0.008 | encorafenib 0.001 | [3] 0.067 | alisertib -0.007 | [4] -0.015 | gefitinib -0.032 | lapatinib -0.023 | pictilisib -0.02 | crizotinib -0.038 | [5] -0.024 | duvelisib -0.011 | gandotinib -0.019 | tozasertib 0 | doramapimod 0.02 | bafetinib -0.052 | [6] 0.07

BSDC1 (UniProt Q9NW68)
Chain of UniProt Q9NW68 (Q9NW68 whole entry, looked up): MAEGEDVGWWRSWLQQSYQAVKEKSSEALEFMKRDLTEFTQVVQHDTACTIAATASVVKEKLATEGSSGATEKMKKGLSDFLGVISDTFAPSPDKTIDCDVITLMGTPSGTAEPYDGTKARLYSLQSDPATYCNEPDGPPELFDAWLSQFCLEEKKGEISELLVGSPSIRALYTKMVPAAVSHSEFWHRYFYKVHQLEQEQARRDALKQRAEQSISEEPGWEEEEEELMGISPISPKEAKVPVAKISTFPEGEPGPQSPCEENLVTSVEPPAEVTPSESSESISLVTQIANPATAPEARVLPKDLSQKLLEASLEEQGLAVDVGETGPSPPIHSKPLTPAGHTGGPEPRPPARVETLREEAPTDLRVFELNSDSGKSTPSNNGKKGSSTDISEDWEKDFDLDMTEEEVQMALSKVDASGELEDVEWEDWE
active: gandotinib 0.312
inactive: alvocidib -0.033 | Tubastatin A 0.052 | [1] 0.018 | defactinib 0.031 | [2] -0.025 | encorafenib 0.112 | [3] -0.149 | alisertib 0.026 | [4] -0.031 | gefitinib -0.017 | lapatinib 0.088 | pictilisib -0.055 | crizotinib 0.012 | [5] -0.052 | duvelisib 0.016 | tozasertib -0.005 | doramapimod 0.098 | bafetinib -0.012 | [6] 0.019

CEP120 (UniProt Q8N960)
Chain of UniProt Q8N960 (Q8N960 whole entry, looked up): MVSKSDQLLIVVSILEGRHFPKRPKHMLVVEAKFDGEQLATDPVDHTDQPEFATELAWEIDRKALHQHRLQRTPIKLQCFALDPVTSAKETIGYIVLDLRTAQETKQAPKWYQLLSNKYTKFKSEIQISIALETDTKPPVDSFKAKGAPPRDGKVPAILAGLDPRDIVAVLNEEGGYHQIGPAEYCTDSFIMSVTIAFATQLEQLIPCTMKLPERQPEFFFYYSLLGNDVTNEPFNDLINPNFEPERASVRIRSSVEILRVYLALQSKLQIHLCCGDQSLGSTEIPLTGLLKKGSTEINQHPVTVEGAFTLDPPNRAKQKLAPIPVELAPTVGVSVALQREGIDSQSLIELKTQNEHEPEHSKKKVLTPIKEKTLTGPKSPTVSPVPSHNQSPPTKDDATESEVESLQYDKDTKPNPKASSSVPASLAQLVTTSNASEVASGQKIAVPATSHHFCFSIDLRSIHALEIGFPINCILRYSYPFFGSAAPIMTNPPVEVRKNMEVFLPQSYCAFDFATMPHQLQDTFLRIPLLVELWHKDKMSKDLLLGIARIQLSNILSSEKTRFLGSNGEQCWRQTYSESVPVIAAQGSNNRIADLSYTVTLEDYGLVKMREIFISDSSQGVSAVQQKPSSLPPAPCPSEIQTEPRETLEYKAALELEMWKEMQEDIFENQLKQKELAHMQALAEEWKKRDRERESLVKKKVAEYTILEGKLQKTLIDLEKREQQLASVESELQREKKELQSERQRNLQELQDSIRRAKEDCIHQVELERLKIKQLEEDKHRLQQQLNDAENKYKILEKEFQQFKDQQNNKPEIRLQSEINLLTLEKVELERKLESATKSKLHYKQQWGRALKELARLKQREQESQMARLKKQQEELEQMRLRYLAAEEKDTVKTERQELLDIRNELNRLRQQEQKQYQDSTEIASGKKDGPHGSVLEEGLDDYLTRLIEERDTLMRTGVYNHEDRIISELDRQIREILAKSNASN
inactive: alvocidib -0.046 | Tubastatin A 0.098 | [1] -0.096 | defactinib -0.025 | [2] 0.273 | encorafenib 0.065 | [3] -0.117 | alisertib 0.141 | [4] 0.038 | gefitinib 0.119 | lapatinib -0.076 | pictilisib -0.007 | crizotinib -0.034 | [5] -0.105 | duvelisib 0.005 | gandotinib 0.016 | tozasertib -0.096 | doramapimod 0.107 | bafetinib -0.257 | [6] 0.129

C18orf32 (UniProt Q8TCD1)
Chain of UniProt Q8TCD1 (Q8TCD1 whole entry, looked up): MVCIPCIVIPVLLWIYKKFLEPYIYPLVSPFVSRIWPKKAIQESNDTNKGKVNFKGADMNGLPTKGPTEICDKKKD
inactive: alvocidib 0.049 | Tubastatin A 0.035 | [1] 0.084 | defactinib 0.144 | [2] 0 | encorafenib 0.168 | [3] -0.316 | alisertib 0.043 | [4] -0.019 | gefitinib -0.249 | lapatinib -0.012 | pictilisib 0.041 | crizotinib -0.07 | [5] -0.093 | duvelisib -0.203 | gandotinib 0.001 | tozasertib -0.011 | doramapimod -0.01 | bafetinib -0.04 | [6] 0.047

ATXN2 (UniProt Q99700)
Chain of UniProt Q99700 (Q99700 whole entry, looked up): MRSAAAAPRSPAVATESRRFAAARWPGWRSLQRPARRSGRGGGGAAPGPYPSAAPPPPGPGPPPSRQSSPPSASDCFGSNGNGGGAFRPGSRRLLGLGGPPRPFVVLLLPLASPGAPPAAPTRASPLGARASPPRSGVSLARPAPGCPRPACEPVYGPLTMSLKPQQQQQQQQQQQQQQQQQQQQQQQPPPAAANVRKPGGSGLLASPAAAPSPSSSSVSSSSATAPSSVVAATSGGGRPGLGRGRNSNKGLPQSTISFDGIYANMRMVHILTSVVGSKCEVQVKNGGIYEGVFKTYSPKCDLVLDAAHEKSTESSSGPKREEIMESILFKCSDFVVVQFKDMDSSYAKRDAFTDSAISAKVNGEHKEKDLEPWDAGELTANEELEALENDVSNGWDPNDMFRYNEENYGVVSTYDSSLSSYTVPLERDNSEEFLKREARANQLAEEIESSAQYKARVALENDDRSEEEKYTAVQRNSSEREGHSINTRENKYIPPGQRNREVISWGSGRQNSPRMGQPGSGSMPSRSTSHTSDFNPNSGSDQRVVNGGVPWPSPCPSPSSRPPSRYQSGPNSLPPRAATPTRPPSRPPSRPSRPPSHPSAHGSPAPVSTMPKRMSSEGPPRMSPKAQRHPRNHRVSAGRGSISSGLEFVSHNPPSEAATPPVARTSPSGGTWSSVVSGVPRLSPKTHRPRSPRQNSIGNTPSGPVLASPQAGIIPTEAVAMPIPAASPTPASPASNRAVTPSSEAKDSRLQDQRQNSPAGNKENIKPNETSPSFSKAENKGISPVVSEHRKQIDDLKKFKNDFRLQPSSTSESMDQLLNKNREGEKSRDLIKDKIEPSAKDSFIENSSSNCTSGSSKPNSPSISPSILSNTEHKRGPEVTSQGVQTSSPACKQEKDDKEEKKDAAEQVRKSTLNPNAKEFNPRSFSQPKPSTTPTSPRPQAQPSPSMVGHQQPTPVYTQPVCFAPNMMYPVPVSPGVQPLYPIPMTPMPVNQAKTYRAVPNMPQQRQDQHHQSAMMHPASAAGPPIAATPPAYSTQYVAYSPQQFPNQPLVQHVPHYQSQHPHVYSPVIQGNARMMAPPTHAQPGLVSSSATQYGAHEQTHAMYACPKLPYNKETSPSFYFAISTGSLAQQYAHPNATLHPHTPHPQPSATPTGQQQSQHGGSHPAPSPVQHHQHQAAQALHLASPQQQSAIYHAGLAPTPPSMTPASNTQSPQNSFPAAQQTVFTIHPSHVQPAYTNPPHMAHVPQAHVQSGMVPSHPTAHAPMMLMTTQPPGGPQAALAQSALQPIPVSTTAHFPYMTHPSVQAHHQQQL
inactive: alvocidib 0.046 | Tubastatin A -0.047 | [1] 0.016 | defactinib -0.019 | [2] 0.001 | encorafenib 0.018 | [3] -0.003 | alisertib -0.032 | [4] 0.011 | gefitinib 0.006 | lapatinib 0.006 | pictilisib -0.042 | crizotinib 0.028 | [5] 0.019 | duvelisib 0.025 | gandotinib 0.001 | tozasertib 0.011 | doramapimod 0.017 | bafetinib -0.012 | [6] -0.006

CAMKK2 (UniProt Q96RR4)
Chain of UniProt Q96RR4 (Q96RR4 whole entry, looked up): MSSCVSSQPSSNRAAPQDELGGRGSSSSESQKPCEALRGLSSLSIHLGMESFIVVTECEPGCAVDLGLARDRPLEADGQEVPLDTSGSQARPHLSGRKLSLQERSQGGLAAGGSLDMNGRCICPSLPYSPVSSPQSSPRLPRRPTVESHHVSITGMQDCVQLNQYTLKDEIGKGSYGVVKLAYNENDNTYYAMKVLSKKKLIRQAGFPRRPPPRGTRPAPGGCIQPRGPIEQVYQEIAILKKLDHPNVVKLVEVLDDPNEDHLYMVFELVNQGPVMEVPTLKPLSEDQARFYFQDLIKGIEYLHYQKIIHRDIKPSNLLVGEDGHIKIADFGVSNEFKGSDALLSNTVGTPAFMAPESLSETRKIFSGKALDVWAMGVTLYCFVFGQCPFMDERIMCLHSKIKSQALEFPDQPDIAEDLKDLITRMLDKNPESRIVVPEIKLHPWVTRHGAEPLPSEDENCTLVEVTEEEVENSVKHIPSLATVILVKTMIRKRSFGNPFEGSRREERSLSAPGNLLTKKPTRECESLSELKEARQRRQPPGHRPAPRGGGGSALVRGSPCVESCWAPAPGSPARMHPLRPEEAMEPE
inactive: alvocidib -0.018 | Tubastatin A -0.123 | defactinib 0.059 | [2] -0.113 | encorafenib -0.013 | [3] 0.018 | alisertib -0.01 | [4] 0.019 | gefitinib 0.021 | lapatinib -0.018 | pictilisib 0.006 | crizotinib 0.108 | [5] 0.023 | duvelisib 0.058 | tozasertib -0.055 | doramapimod 0.031 | bafetinib 0.018 | [6] -0.056
active: [1] 0.277 | gandotinib 0.257

CDKN1C (UniProt P49918)
Chain of UniProt P49918 (P49918 whole entry, looked up): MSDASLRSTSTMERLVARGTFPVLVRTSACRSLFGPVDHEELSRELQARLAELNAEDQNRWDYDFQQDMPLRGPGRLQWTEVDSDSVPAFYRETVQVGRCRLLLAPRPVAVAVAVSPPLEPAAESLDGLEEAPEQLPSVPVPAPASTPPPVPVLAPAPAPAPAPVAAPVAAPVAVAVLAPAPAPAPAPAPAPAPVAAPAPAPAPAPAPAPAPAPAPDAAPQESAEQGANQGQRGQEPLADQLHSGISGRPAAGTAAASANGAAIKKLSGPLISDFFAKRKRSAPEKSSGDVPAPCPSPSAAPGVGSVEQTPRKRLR
inactive: alvocidib -0.035 | Tubastatin A -0.056 | [1] 0.025 | defactinib -0.186 | [2] -0.067 | encorafenib -0.037 | [3] -0.019 | alisertib -0.082 | [4] 0.046 | gefitinib -0.136 | lapatinib 0.027 | pictilisib -0.033 | crizotinib 0.105 | [5] -0.025 | duvelisib -0.035 | gandotinib -0.046 | tozasertib -0.095 | doramapimod -0.045 | bafetinib 0.049 | [6] 0.071

— the supplement of paper PMC10849652
